Records with an inconclusive call do not appear. The source made the active and inactive calls. Calls follow the shape of the dose curve; as a rule, active = well fitted curve in the direction sought with a large enough effect; inconclusive = small, poorly fitted or top-dose-only effect, or another doubt; inactive = no such curve, though single readings can be large or run the other way.
% is scaled to controls: 0 for no effect and ±100 for the full control effect; potency is read from the fitted curve at half-maximal effect.

The test is described as follows: qHTS for Inhibitors of the vitamin D receptor (VDR): Hit Validation using a Texas Red Assay (AID 602201). The conditions noted are these: VDR coregulator binding, Texas Red fluorescence polarization, agonist-bound VDR ligand-binding domain; series mostly up to 57.1 µM; activity, negative = inhibition: at the top concentration. In a few lines: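 Fluorescence polarization with 1.5 uM VDR-LBD, LG19078 and 7 nM Texas Red (final). After 2 hours at ambient temperature, read at Ex 595 nm/Em 615 nm.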
For `CC1=CC(=O)C(C(C)C)=CC1=NC(=O)c1ccc(C)cc1`, the “activity, negative = inhibition” value was -11.6% (inactive).

On to `COc1ccccc1N1C(=O)C=C(Sc2nc(C)cc(C)n2)C1=O`, for which the Potency is 14.1 µM (active).

Turning to `CCOc1cc(/C=C\c2[nH]c(=O)[nH]c(=O)c2[N+](=O)[O-])ccc1OC(C)CC` (centres undefined), the “activity, negative = inhibition” value is -16.1% (inactive).

As for `CCOC(=O)CS(=O)(=O)c1nc(-c2ccccc2)cc(C(F)(F)F)n1`, the “activity, negative = inhibition” value is -18.5% (inactive).

`N#Cc1c(Nc2ccc(Cl)cc2)s[nH]c1=O`: the “activity, negative = inhibition” value is -3.75% (inactive).

As for `CN1C(=O)/C(=N\OC(=O)c2ccccc2Cl)c2ccccc21`, the Potency is 31.6 µM (active).

For the molecule `CN1CCN(C(c2ccc(Br)cc2)c2cc(Cl)c3cccnc3c2O)CC1` (centres undefined), the Potency was 28.2 µM (active).

Consider `CSc1nnc(NC(=O)c2nc(S(=O)(=O)Cc3ccccc3)ncc2Cl)s1`, for which the Potency is 28.2 µM (active).

For the molecule `O=C(/C=C/c1cccc([N+](=O)[O-])c1)c1ccc2c(c1)OCCO2`, the Potency is 14.1 µM (active).

For the molecule `O=C(/C=C/c1ccccc1Cl)c1cccnc1`, the “activity, negative = inhibition” value is -19.7% (inactive).

Take `COC(=O)c1ccccc1NC(=O)c1nc(S(=O)(=O)Cc2ccccc2)ncc1Cl`: the Potency is 3.16 µM (active).

Turning to `COc1cccc(/C=C2\C(=O)N(c3cccc(C)c3)C(=O)c3ccccc32)c1`, the Potency is 14.1 µM (active).

Regarding `CCOC(=O)/C(=C\c1cccc(O)c1)c1nc2sc(C)c(C)c2c(=O)[nH]1`, the “activity, negative = inhibition” value is -7.53% (inactive).

`CCOC(=O)c1c(C)oc2c1c1c(c3ccccc32)OCN(Cc2cccnc2)C1`: the Potency was 20 µM (active).

For `CCn1c(CSc2nnc(-c3ccncc3)n2CCOC)nc2cc(C(=O)O)ccc21`, the Potency is 15.8 µM (active).

For `CCc1ccc(-n2nc3cc(C)c(N)cc3n2)cc1`, the Potency is 15.8 µM (active).

For `O=C(Oc1ccccc1/C=C\C(=O)c1cc2ccccc2o1)c1ccccc1`, the Potency is 8.91 µM (active).

As to `Cc1cccc2c1N(Cc1ccccc1OCCC(C)C)C(=O)C2=O`, the Potency was 12.6 µM (active).

For `CS(=O)(=O)c1nc(-c2ccccc2)cc(C(F)(F)F)n1`, the Potency is 10 µM (active).

In the case of `O=C1ON=C(c2ccccc2)/C1=C/c1ccc(O)cc1`, the “activity, negative = inhibition” value is -14.3% (inactive).

In the case of `CCCc1nnc(NC(=O)c2nc(S(=O)(=O)Cc3cccc(C)c3)ncc2Cl)s1`, the “activity, negative = inhibition” value was -10.4% (inactive).

Regarding `Cc1nc(NC(=O)c2ccc(Cl)cc2)sc1Cc1ccc2c(c1)OCO2`, the “activity, negative = inhibition” value is -10.2% (inactive).

With `C=CCOc1c(Br)cc(/C=C2/C(=O)ON=C2C)cc1OC`, the “activity, negative = inhibition” value is -6.68% (inactive).

As for `Cc1cc2nc3ccc(N(C)C)cc3nc2cc1N`, the Potency was 3.55 µM (active).

`O=C(Nc1nnc(COc2ccc(Cl)cc2)s1)c1ccco1`: the “activity, negative = inhibition” value is -12.3% (inactive).

For the molecule `O=C(Nc1ccccc1)c1nc(S(=O)(=O)Cc2ccccc2F)ncc1Cl`, the Potency was 2.82 µM (active).

Consider `Oc1ccc(N=C/C=C/c2cccc(Br)c2)cc1-c1nc2ccccc2s1`, for which the Potency was 15.8 µM (active).

Turning to `Cc1cc(C)nc(S/C=C/C(=O)c2ccccc2F)n1`, the Potency was 7.94 µM (active).

For the molecule `CN1CCN(C(=O)c2sc(=S)n(-c3ccccc3)c2N)CC1`, the “activity, negative = inhibition” value was -19.6% (inactive).

Regarding `COc1ccc(C(Nc2cc(C)ccn2)c2ccc3ccc(C)nc3c2O)cc1` (centres undefined), the Potency was 14.1 µM (active).

As for `[O-]/[N+](=C/c1ccc(F)cc1)c1ccc(Cl)cc1`, the “activity, negative = inhibition” value is -6.68% (inactive).

Take `c1ccc(CCc2nn3c(Cc4ccccc4)nnc3s2)cc1`: the Potency is 28.2 µM (active).

Consider `CCOc1ccc(C(=O)CC(C(=O)O)N2CCCCC2)cc1` (centres undefined), for which the “activity, negative = inhibition” value was -4.98% (inactive).

Turning to `O=S1OC(c2ccccc2)c2cc(Cl)ccc21` (centres undefined), the Potency is 7.08 µM (active).

On to `CCC(C)(C)n1nnnc1C(c1ccc(O)c(OC)c1)N1CCc2ccccc2C1` (centres undefined), for which the Potency is 25.1 µM (active).

Turning to `Oc1ccc(C(=S)N2CCN(c3cccc(Cl)c3)CC2)cc1`, the “activity, negative = inhibition” value was -11% (inactive).

`COc1cc(/C=C2\C(=O)ON=C2c2ccc(Cl)cc2)ccc1O`: the Potency is 3.55 µM (active).

With `O=C(O)CCNc1ccc(NCCC(=O)O)c2c1C(=O)c1ccccc1C2=O`, the Potency is 8.91 µM (active).

For the molecule `CCOc1cc(/C=C2\COc3ccccc3C2=O)cc(Br)c1OCC(=O)N(C)C`, the “activity, negative = inhibition” value was -20.6% (inactive).

These data come from PubChem BioAssay (NCATS).
